Reference: PubChem BioAssay (NCI)
Compounds without any hit were thinned out: in the full panel of roughly 83,000, 20% have a hit.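 Growth was measured after 48 h exposure to one concentration of compound in 96-well plates. Values under 10 count as active.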 A number with no mark means an inactive call. Activity calls are given as the source filed them.

These compounds were tested on MDA-MB-231 breast (assay: NCI-60 one-dose screen, 48 h (100 = growth as untreated, 0 = no growth, -100 = all killed)). Details: 10 µM unless noted.

Q: Which growth does the source give for `C=C1C(=O)O[C@H]2[C@H]1CC/C(COC(=O)NCCc1c[nH]c3ccccc13)=C\CC[C@@]1(C)O[C@@H]21` here?
A: -19.3% (active)

Q: `C/C(=N\Nc1cc(C)c2ccccc2n1)c1ccccn1` was tested. Which growth did it give?
A: -28.7% (active)

Q: How did the growth turn out when `COC(=O)CNc1nc(N(C)O)nc(N(C)O)n1` was run?
A: 43%

Q: Which growth does the source give for `Cc1ccc(-c2nc([P+](c3ccccc3)(c3ccccc3)c3ccccc3)c(N3C[C@H]4C[C@H](C3)c3cccc(=O)n3C4)o2)cc1` here?
A: 90.9%

Q: How did the growth turn out when `COC(=O)[C@]12CC[C@@H](C)[C@H](C)[C@@H]1C1=CC[C@@H]3[C@@]4(C)CC(=O)[C@H](OC(=O)c5ccco5)[C@@]5(C)COC(=C45)C[C@@]3(C)[C@]1(C)CC2` was run?
A: 40.4%

Q: `COc1ccc(/C=C/C(=O)NCC(C)O)cc1` (configuration not stated) was tested. Which growth did it give?
A: 100%

Q: `Cc1nn(-c2ccc(Cl)cc2)c(=O)n1CCn1cnc2ccccc21` was tested. Which growth did it give?
A: 111%

Q: Which growth does the source give for `CN1CCN(CCOc2ccc(-c3cnc4c(-c5ccccc5F)cnn4c3)cc2)CC1` here?
A: 29.2%

Q: For `O=C(NO)c1ccc(Cn2c(=O)n(-c3ccccc3)c(=O)c3ccccc32)cc1`, which growth is on record?
A: 55.1%

Q: For `COc1cccc2c1C(=O)c1c(O)c3c(c(O)c1C2=O)C[C@@](O)(C(=O)CO)C[C@@H]3OC1C[C@H](N)[C@H](O)[C@H](C)O1` (some centres not stated), which growth is on record?
A: -9.32% (active)

Q: How did the growth turn out when `CCC(CC)C(=O)OC(C)COc1ccc(C(C)(C)C)cc1` (configuration not stated) was run?
A: 108%

Q: `Nc1ccc(Cl)cn1` was tested. Which growth did it give?
A: 101%

Q: With `CN1CCN(CCOc2ccc(-c3cnc4c(-c5cccc(F)c5)cnn4c3)cc2)CC1` as the compound, how does the growth read?
A: 47.7%

Q: How did the growth turn out when `CCCC1CCCCN1C(=O)OCC(C)C` (configuration not stated) was run?
A: 109%

Q: Which growth does the source give for `O=S(=O)(NCCNc1cc(-c2cn(-c3ccccc3)nc2-c2cccc(O)c2)ccn1)c1cccc(F)c1` here?
A: 11.5%

Q: `Cc1cccc(C)c1NC(=O)CSC(=S)N1CCCCC1` was tested. Which growth did it give?
A: 119%

Q: How did the growth turn out when `O=C(/C=C/c1cccc(O)c1)c1ccccc1O` was run?
A: 80.3%

Q: `O=C(NO)c1ccc(Cn2c(=O)n(CCc3ccc(O)cc3)c(=O)c3ccccc32)cc1` was tested. Which growth did it give?
A: 39.1%

Q: Which growth does the source give for `COc1ccc(O)c(-c2cc(-c3ccc(Cl)cc3)c(C#N)c(=O)[nH]2)c1` here?
A: 61.2%

Q: Which growth does the source give for `CCC(=O)c1c(C)[nH]c(C)c1C` here?
A: 95.8%

Q: Which growth does the source give for `COc1cc(-c2cc3ncccc3c3nc(OCCN(C)C)c4cccnc4c23)cc(OC)c1OC` here?
A: 20.2%

Q: With `O=C(/C=C/c1cccc2ccccc12)Nc1ncc(Cc2ccccc2)s1` as the compound, how does the growth read?
A: 25%

Q: For `CC(C)/C=C/CC[C@](C)(O)[C@H]1CC[C@]2(C)[C@@H]1CC[C@@H]1[C@@]3(C)C/C(=C/c4cccc(C(F)(F)F)c4)C(=O)C(C)(C)[C@@H]3CC[C@]12C`, which growth is on record?
A: 88.9%

Q: How did the growth turn out when `O=C(NCN1C(=O)c2cccc3cccc(c23)C1=O)N1CCC(Cc2ccccc2)CC1` was run?
A: 98.2%

Q: `COc1cnc2c(c1)C(=O)c1c-2n(CCCNCCN2CCOCC2)c(=O)c2cc([N+](=O)[O-])ccc12` was tested. Which growth did it give?
A: 2.48% (active)

Q: How did the growth turn out when `CCCCCCCC(=O)SCC/C=C/[C@@H]1CC(=O)NCc2cccc(n2)CN(Cc2ccc3ccccc3c2)CC(=O)N[C@@H](C(C)C)C(=O)O1` was run?
A: 27.3%

Q: How did the growth turn out when `Fc1ccc2nc(-c3cc(-c4ccc5c(c4)OCO5)n[nH]3)[nH]c2c1` was run?
A: 67.6%

Q: Which growth does the source give for `Cn1cc(-c2nc(-c3cn(C)c4ncccc34)cs2)c2cc(F)ccc21` here?
A: 47.1%

Q: Which growth does the source give for `NCCn1cc(-c2nc(-c3c[nH]c4ncccc34)cs2)c2ccccc21` here?
A: 66.2%

Q: `COc1ccc(-c2cc(-c3c(C)oc4cc5occc5c(OC)c4c3=O)nc(N)c2C#N)cc1OC` was tested. Which growth did it give?
A: 64.4%

Q: Which growth does the source give for `CN(C)CCCCC(C(=O)CBr)(c1ccccc1)c1ccccc1` here?
A: 38.1%

Q: With `O=C1Nc2ccccc2/C1=C/c1cn(CCCn2c3ccccc3c(=O)c3ccccc32)c2ccccc12` as the compound, how does the growth read?
A: 67.9%

Q: How did the growth turn out when `C=C(C)[C@@H]1CC[C@]2(C=NCCCNCCCCNCCCN)CC[C@]3(C)[C@H](CC[C@@H]4[C@@]5(C)CCCNC(C)(C)[C@@H]5CC[C@]43C)[C@@H]12` was run?
A: 104%

Q: `CCCCn1c(-c2ccc(O)cc2)cn2c3c(=O)[nH]c(=O)n(C)c3nc12` was tested. Which growth did it give?
A: 66.5%

Q: Which growth does the source give for `Cc1nn(-c2ccc(Br)cc2)c2nc3[nH]c(=O)[nH]c(=O)c3nc12` here?
A: 110%

Q: How did the growth turn out when `Cc1cc2nc3c4cc(N)ccc4n(CCN(C)C)c3nc2cc1C` was run?
A: 7.84% (active)

Q: Which growth does the source give for `COc1ccc(-c2nc3c(c(C)nn3-c3ccc(F)cc3)c(=O)[nH]2)cc1` here?
A: 75.2%
